Structures can show the parent of a compound that is named as a salt.
System: Saccharomyces cerevisiae
Assay: fraction of cells in G1 phase (DNA content, flow cytometry); higher = more cells with unreplicated DNA (G1 delay)
Conditions: temperature: 30 C; YPD; JTY2953 pdr5 snq2 (sensitized); drug added to: cultures diluted from stationary phase; 6-7 h
Method in brief: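 Library drugs were added to S. cerevisiae in YPD at 30°C, with fixation after 6–7 h for sensitized JTY2953 diluted 1∶200 from overnight and given a final 20 µg/ml, 6 h for dividing JTY2953, and 4.33 h for BY4741. Ethanol-fixed cells stained with SYTOX Green were read by flow cytometry, 10,000 events each. The G1 fraction is the ratio of the Dean-Jett-Fox G1 peak area to the G1 plus G2/M areas.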

| SMILES | fraction of cells in G1 phase |
| --- | --- |
| C[C@@H](O[C@H]1OCCN(Cc2n[nH]c(=O)[nH]2)[C@H]1c1ccc(F)cc1)c1cc(C(F)(F)F)cc(C(F)(F)F)c1 [Aprepitant] (37.4225 µM) | 0.493 |
| N=c1ccn2c(n1)O[C@H]1[C@H](O)[C@@H](CO)O[C@H]12 [Cyclocytidine HCl] (88.8077 µM) | 0.484 |
| Clc1ccccc1CN1CCc2sccc2C1 [Ticlopidine HCl] (75.8175 µM) | 0.505 |
| CC1(C)[C@H](C(=O)O)N2C(=O)C[C@H]2S1(=O)=O [Sulbactam] (85.7469 µM) | 0.477 |
| C[N+]1(C)[C@@H]2CC(OC(=O)C(O)(c3cccs3)c3cccs3)C[C@H]1[C@@H]1O[C@@H]12 (stereo partly drawn) [Tiotropium Br] (42.3349 µM) | 0.481 |
| CCCCC[C@H](O)/C=C/[C@H]1[C@H](O)CC(=O)[C@@H]1C/C=C\CCCC(=O)O [Dinoprostone] (56.7416 µM) | 0.487 |
| CCOC(=O)C1=C(C)NC(C)=C(C(=O)OCC)C1c1ccccc1/C=C/C(=O)OC(C)(C)C [Lacidipine] (43.9024 µM) | 0.516 |
| CC#C[C@]1(O)CC[C@H]2[C@@H]3CCC4=CC(=O)CCC4=C3[C@@H](c3ccc(N(C)C)cc3)C[C@@]21C [Mifepristone] (46.5541 µM) | 0.469 |
| Cc1onc(-c2ccccc2)c1C(=O)N[C@@H]1C(=O)N2[C@@H]1SC(C)(C)[C@@H]2C(=O)O [Oxacillin sodium monohydrate] (49.9455 µM) | 0.486 |
| CC(c1cc2ccccc2s1)N(O)C(N)=O (stereo not drawn) [Zileuton] (84.6401 µM) | 0.53 |
| O=C(O)C(=O)O.[NH-][C@@H]1CCCC[C@H]1[NH-].[Pt+2] [Oxaliplatin] (50.3396 µM) | 0.493 |
| Nc1ccc(C(=O)O)c(O)c1 [4-aminosalicylic acid] (130.601 µM) | 0.481 |
| O=C(NCC1CCCCN1)c1cc(OCC(F)(F)F)ccc1OCC(F)(F)F (stereo not drawn) [Flecainide] (42.1585 µM) | 0.509 |
| COC(=O)CCc1ccc(OCC(O)CNC(C)C)cc1 (stereo not drawn) [Esmolol] (67.7089 µM) | 0.459 |
| C[C@]12CC[C@@H]3c4ccc(O)cc4C[C@@H](CCCCCCCCC[S+]([O-])CCCC(F)(F)C(F)(F)F)[C@H]3[C@@H]1CC[C@@H]2O (stereo partly drawn) [Fulvestrant] (32.9606 µM) | 0.458 |
| N=C(N)N1CCc2ccccc2C1 [Debrisoquin sulfate] (114.132 µM) | 0.513 |
| N=C(N)NC(=O)c1nc(Cl)c(N)nc1N [Amiloride] (75.1597 µM) | 0.516 |
| COCCOC(=O)C1=C(C)NC(C)=C(C(=O)OC/C=C/c2ccccc2)C1c1cccc([N+](=O)[O-])c1 (stereo not drawn) [Cilnidipine] (40.6064 µM) | 0.494 |
| Oc1ccc(C2CNCCc3c2cc(O)c(O)c3Cl)cc1 (stereo not drawn) [Fenoldopam mesylate] (65.41 µM) | 0.533 |

| SMILES | fraction of cells in G1 phase |
| --- | --- |
| CN(C)C(=N)NC(=N)N [Metformin] (154.84 µM) | 0.516 |
| Nc1nc2c(ncn2COCCO)c(=O)[nH]1 [Acycloguanosine] (88.8066 µM) | 0.472 |
| CN1CCc2cccc3c2[C@H]1Cc1ccc(O)c(O)c1-3 [Apomorphine r (-)] (74.8137 µM) | 0.483 |
| COCCc1ccc(OCC(O)CNC(C)C)cc1 (stereo not drawn) [Metoprolol tartrate] (74.8023 µM) | 0.491 |
| O=C(c1ccc(OCCN2CCCCC2)cc1)c1c(-c2ccc(O)cc2)sc2cc(O)ccc12 [Raloxifene HCl] (42.2301 µM) | 0.508 |
| OCCOCCN1CCN(C2=Nc3ccccc3Sc3ccccc32)CC1 [Quetiapine fumarate] (22.6473 µM) | 0.499 |
| CC(=O)O[C@H]1C[C@@H]2CC[C@@H]3[C@H](CC[C@@]4(C)[C@H]3C[C@H]([N+]3(C)CCCCC3)[C@@H]4OC(C)=O)[C@@]2(C)C[C@@H]1N1CCCCC1 [Vecuronium Br] (35.8523 µM) | 0.478 |
| COc1ccnc(C[S+]([O-])c2nc3cc(OC(F)F)ccc3[nH]2)c1OC (stereo not drawn) [Pantoprazole] (52.168 µM) | 0.484 |
| Nc1ccc(S(=O)(=O)Nc2ncccn2)cc1 [Sulfadiazine] (79.9102 µM) | 0.521 |
| CCCc1cc(C(N)=S)ccn1 [Prothionamide] (110.943 µM) | 0.482 |
| CCCCc1ncc(/C=C(\Cc2cccs2)C(=O)O)n1Cc1ccc(C(=O)O)cc1 [Eprosartan] (47.1117 µM) | 0.493 |
| CCN(CC)CCNC(=O)c1ccc(N)cc1 [Procainamide] (73.5835 µM) | 0.494 |
| O=C(O)CCCc1ccccc1 [Sodium phenylbutyrate] (107.418 µM) | 0.491 |
| COc1cc(NC(C)CCCN)c2ncccc2c1 (stereo not drawn) [Primaquine phosphate] (77.1146 µM) | 0.461 |
| C[C@]12CC[C@@H]3c4ccc(O)cc4CC[C@H]3[C@@H]1C[C@@H](O)[C@@H]2O [Estriol] (69.3505 µM) | 0.535 |
| CC(C)NCC(O)c1ccc(NS(C)(=O)=O)cc1 (stereo not drawn) [Sotalol HCl] (73.4298 µM) | 0.535 |
| CC(C)Cc1ccc(C(C)C(=O)O)cc1 (stereo not drawn) [Ibuprofen] (96.9522 µM) | 0.575 |
| O=C1C(=O)c2ccccc2C(O)=C1C1CCC(c2ccc(Cl)cc2)CC1 (stereo not drawn) [Atovaquone] (54.5185 µM) | 0.493 |
| C[C@H]1O[C@@H](n2cc(F)c(=O)[nH]c2=O)[C@H](O)[C@@H]1O [Doxifluridine] (81.2358 µM) | 0.479 |
